Compound activity deposited in PubChem by National Center for Advancing Translational Sciences (NCATS).
Compounds with a hit are over-represented: about 21% of the library has one in this group of screens.
Pf growth 96h: P. falciparum growth inhibition at 96 hour, primary screen for plastid delayed-death inhibitors | P. falciparum luciferase reporter growth, 96 h | Potency, µM (doses to about 28.7 µM), for the others: at the highest dose activity change, negative = inhibition, actives largely listed as inhibitors | 320,000 compounds, 6.9% hits; also: potency is read from the fitted curve at half-maximal effect; % is scaled to controls: 0 for no effect and ±100 for the full control effect
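Readout is luminescence from an integrated firefly luciferase in P. falciparum. Red cells, 2% hematocrit and 0.05% parasitemia final, were cultured with compound through two parasite generations (96 hours) at 37 C, 5% CO2.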
Pf growth 48h: inhibits P. falciparum growth in the first generation, 48 h; 310,000 compounds, 5.9% hits; Potency, µM (top dose mostly 28.7 µM), inactives show at the top dose activity change, negative = inhibition, most hits filed as inhibitors; AID 504832; P. falciparum luciferase growth in erythrocytes, 48 h; also: potency is read from the fitted curve at half-maximal effect; % is scaled to controls: 0 for no effect and ±100 for the full control effect
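Here the parasites carry a stable luciferase gene and grow inside erythrocytes in Albumax-based RPMI medium with compound for one erythrocytic cycle. Activity is scored as loss of luminescent signal.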
Shiga inhibitor: Shiga toxin inhibition. 290,000 compounds, 9.2% hits. Vero cells, Shiga toxin protein synthesis inhibition reporter. inhibition, % at 38.7 µM. AID 2315; in the data active = inhibition mostly above about 28%, no sharp cut-off; inactive = mostly below about 43%; also: 0% is about no effect
Cycloheximide cs: affects cycloheximide protein synthesis inhibition readout, counter-screen; cell reporter, cycloheximide protein synthesis inhibition counterscreen; max response, %; 300,000 compounds, 12% hits; AID 2314; in the data active = max response mostly above about 13%, no sharp cut-off; inactive = mostly below about 14%; also: read at 38.3 µM for the half of the compounds with a filed dose; 0% is about no effect
An asterisk follows results filed as active; ? = inconclusive; / = not tested or not shown; [ ] = another dose, or the depositor's remark. Unless noted, calls follow the shape of the dose curve; as a rule, active = well fitted inhibition curve with a large enough effect; inconclusive = small, poorly fitted or top-dose-only effect, or another doubt; inactive = no such curve, though single readings can be large or run the other way.

SMILES	Pf growth 96h	Pf growth 48h	Shiga inhibitor	Cycloheximide cs
COc1ccccc1N1CCN(C(=O)CN2C(=O)C3CCCCC3C2=O)CC1 (stereo not given)	21%	8%	77*	28*
CCc1ccc(N(CC(=O)NCC2CCCO2)C(=O)CCC(=O)Nc2nccs2)cc1 (stereo not given)	-14%	?	-6	-4
CCCCc1ccc(NC(=S)NCC2CCCO2)cc1 (stereo not given)	-1%[5.75 µM]	-21%	33*	8.8*
CN(C)c1oc(COc2ccc(F)cc2)nc1C#N	/	-2%	-5	6
CSc1ncccc1C(=O)NC1CC(C)(C)Cc2c1cnn2-c1ccccc1C (stereo not given)	8%	-16%	-26	-2
CC(=O)NCc1cc(-c2ccc(Cl)cc2)no1	-9%[1.15 µM]	-7%	29	-1
Cc1nnc(SCC(=O)N/N=C/c2ccc(-c3ccc(C)c(Cl)c3)o2)s1	?	17%	40	17*
O=C(Nc1nc(-c2cc3ccccc3o2)cs1)c1ccc(S(=O)(=O)N2CCCC2)cc1	13µM*	-28%	14	-6
Cc1coc2cc3oc(=O)cc(C)c3cc12	27%	38%	15	-2
Cc1cc(C)cc(N(CCC#N)C(=O)CSc2n[nH]c(N)n2)c1	0%	13%	/	/
CC(C)C(=O)c1cc2c(cc1NC(=O)c1ccccc1)OCCO2	?	?	-4	-1
COc1ccc2c3c(cccc13)C(=O)N(O)C2=O	15%	13µM*	-4	-2
O=S1(=O)C2CC3OC2(CC3c2ccc(F)cc2)CN1Cc1ccc(Cl)cc1 (stereo not given)	/	/	-11	2
CN(Cc1nc(-c2cccc(Cl)c2)no1)C1CCOCC1	0%	200%	84*	35*
COc1cccc(CN(C)Cc2c(O)ccc3ccccc23)c1	-1%	?	24*	26
CC(=O)Nc1ccc(NC(=O)CS(=O)(=O)Cc2ccccc2)cc1	0%	41%	-9	-8
O=C(CSc1ccccn1)N/N=C/c1cc([N+](=O)[O-])ccc1O	?	?	-8	-2
CC(C)(C)c1ccc(N2C(=O)Cc3c2nc(N)c(C#N)c3N)cc1	/	37%	43	35*
CC(C)c1csc(CN2CCN(CCc3ccccc3)C(CCO)C2)n1 (stereo not given)	1.7µM*	?	-25	-4
C/C(=N\NC(=O)c1cccc(S(=O)(=O)N2CCCC2)c1)c1ccc(C)cc1	-22%	?	/	/
CCNS(=O)(=O)c1ccc2nc(NC(=O)c3cccnc3)sc2c1	/	1%	84*	33*
Cc1cc(C)cc(N2C(N)=NC(N)=NC2c2ccccc2F)c1 (stereo not given)	36%	3.3µM*	-3	-4
Clc1ccc(-c2nnc(N3CCOCC3)o2)cc1	41%	77%	90*	31*
CCOC(=O)C1=C(C)Nc2sc(C(=O)c3ccc(F)cc3)c(N)c2C1c1ccc(C(=O)OC)cc1 (stereo not given)	4.7µM*	7.4µM*	1	5
S=C(NCc1ccccc1)NC1CCSc2ccccc21 (stereo not given)	?	2%	-20	-4
SMILES	Pf growth 96h	Pf growth 48h	Shiga inhibitor	Cycloheximide cs
Cc1cc(NC(=O)c2c(F)cccc2Cl)n(-c2nc3ccccc3[nH]2)n1	/	10µM*	-12	0
Fc1ccc(N2CCN(C3=Nc4cccc5cccc3c45)CC2)cc1	?	-18%	74*	24*
CCc1[nH]nc(C(=O)N2CCCC(Nc3cccc(F)c3)C2)c1C (stereo not given)	11%	35%	66*	31*
Cc1cc(Cn2ccnc2)c(C)c([N+](=O)[O-])c1Cn1ccnc1	?	10µM*	-3	-2
Cc1cccc(C(=O)Nc2nnc(S(=O)(=O)N(C)Cc3ccco3)s2)c1	46%	-6%	15	17
CC1CCCN(C(=O)C2CC(=O)N(c3ccc(Cl)cc3)C2)C1 (stereo not given)	?	9%	17	7
Cc1cc(NC(=O)C(C)C)ncc1NC(=O)c1ccco1	39%	10%	5	11
CCCCN(C)C(=O)C1CCN(c2ccc(S(=O)(=O)N3CCOCC3)cc2[N+](=O)[O-])CC1	9.3µM*	?	/	/
Clc1ccc(-c2ccnc(-n3cccc3)n2)s1	15%	5%	16	8
O=C(CSC1=NS(=O)(=O)c2ccccc2N1)Nc1ccccc1F	9%	5%	/	/
CCc1cccc2c(C(=O)CCl)c[nH]c12	?	-8%	-24	3
CCCC(=O)Nc1nnc(C2CCCO2)s1 (stereo not given)	2%	0%	11	1
CC[C@H]1OC(=O)[C@H](C)[C@@H](O[C@H]2C[C@@](C)(OC)[C@@H](O)[C@H](C)O2)[C@H](C)[C@@H](O[C@@H]2O[C@H](C)C[C@H](N(C)C)[C@H]2O)[C@](C)(O)C[C@@H](C)C(=NOCOCCOC)[C@H](C)[C@@H](O)[C@]1(C)O	?	-9%	1	-2
CCc1ccc(-c2cc(C(F)(F)F)n3nc(C(=O)Nc4cnn(Cc5ccc(C)cc5)c4)cc3n2)s1	4.7µM*	/	-10	-6
Cc1cccc(CC(=O)N2CCOCC2)c1	?	-7%	-14	-2
[O-]/C(=C(\C(=S)Nc1cccc2ccccc12)[n+]1ccccc1)c1ccc2c(c1)OCCO2	5.9µM*	/	39	22*
CCN(CC)C(=O)CSc1nnc(-c2c[nH]c3ccccc23)o1	0.47µM*	?	/	40*
CS(=O)(=O)N(CC(=O)N1CCCC1)c1ccc(Cl)cc1	?	5%	-6	-2
Cc1ccc(NC(=O)CCC(=O)NNC(=O)c2cccs2)cc1C	/	21%	-15	17
O=C1NCCN/C1=C\C(=O)c1ccc(F)cc1	66%	86%	69*	35*
COCCCNC(=O)CCc1nnc(Cc2ccc(-c3ccccc3)cc2)o1	?	-22%	1	0
C/C(=N\NC(=O)c1ccc(O)cc1)c1cccc(NC(=O)c2ccccc2C)c1	?	33%	28*	25*
C=CCn1cc(C(=O)c2cc(Br)ccc2O)cc(C#N)c1=O	?	?	-6	-2
Clc1ccc(NCc2cccnc2)c(Cl)c1	?	/	12	5
O=C(CSc1ncccc1-c1nc2ccccc2[nH]1)NC1CC1	8%	4%	15	10
SMILES	Pf growth 96h	Pf growth 48h	Shiga inhibitor	Cycloheximide cs
CCOC(=O)c1c(C)[nH]c(C)c1C(=O)COC(=O)c1ccc(Cl)c(S(N)(=O)=O)c1	/	?	-24	0
CC(=O)Nc1ccc(NC(=O)c2ccccc2F)cc1	5%	61%	58*	20*
COc1ccccc1NC(=O)CSc1ccc(-c2ccc(-n3ccnc3)cc2)nn1	?	12µM*	/	/
COc1ccccc1NC(=O)/C(=C\c1cccnc1)NC(=O)c1ccc(C)cc1	10µM*	-8%	-7	-2
Nn1c(Nc2ccccc2)nc2sc3c(c2c1=O)CCC3	31%	52%	86*	26*
O=S(=O)(NCC(c1ccc2c(c1)OCO2)N1CCN(c2ccccc2)CC1)c1ccccc1 (stereo not given)	?	7.4µM*	/	/
CCOC(=O)c1ccc(N2CCCCC2)c(NS(=O)(=O)c2ccc(C)cc2)c1	1µM*	2.3µM*	14	10
CCOC(=O)C1(Cc2cccc(F)c2)CCN(C(=O)c2cnccn2)CC1	?	11%	-14	-3
Cc1cc(N2CCN(c3ccccc3)CC2)nc(-n2nc(C)cc2C)n1	-29%	3.7µM*	-9	-5
C=CCOC(=O)C1=C(C)NC(C)=C(C(=O)OCC=C)C1/C=C/c1ccccc1	104%	4%	18	13
COc1cccc(C(=O)Nc2nnc(C3CCCO3)s2)c1 (stereo not given)	87%	/	59*	25*
CCCN1C(=O)c2ccccc2NC1c1ccc(O)c(OCC)c1 (stereo not given)	-4%	?	-7	-2
